Reference: PubChem BioAssay (NCATS)
Inconclusive results are not listed. Calls of active or inactive are those of the source. Calls come from the whole dose curve; as a rule, active = well fitted curve in the direction sought with a large enough effect; inconclusive = small, poorly fitted or top-dose-only effect, or another doubt; inactive = no such curve, though single readings can be large; an effect the other way counts as inactive or inconclusive.

Experiments:
[1] = biological target: Cellular tumor antigen p53 (Homo sapiens) (UniProt P04637); experiment: Primary qHTS for small molecule compounds that upregulate eGFP-tagged delta133p53alpha (in N-terminal) cells. (AID 2060322); settings: NCI-H358 eGFP-delta133p53alpha fluorescence, 24 h; activation: stronger effect = higher value;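 note: cells pre-induced with doxycycline then dosed without doxycycline; series mostly up to about 56 µM; 0% = DMSO vehicle and 100% = reference activator; nearly all actives have a fitted effect of over 75% in size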
In short: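 NCI-H358 cells pre-induced 24 h with 10 ng/ml doxycycline for eGFP-delta133p53alpha, plated dox-free and exposed 24 h at 37C to titrated compounds. Fixed, Hoechst-stained; gated GFP peak intensity by laser scanning cytometry, normalized to DMSO (0%) and 57.5 uM 5-azacytidine (100%).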

[2] = biological target: Aldehyde dehydrogenase, mitochondrial (Homo sapiens) (UniProt P05091); experiment: qHTS for Inhibitors of the Aldehyde Dehydrogenase Family (ALDH2) Primary screen (AID 2061308);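 note: plate controls were vehicle for no effect and reference inhibitor for full effect; nearly all actives have a fitted effect of over 55% in size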
[3] = biological target: Retinaldehyde dehydrogenase 3 (Homo sapiens) (UniProt P47895); experiment: qHTS for Inhibitors of the Aldehyde Dehydrogenase Family (ALDH1A3) Primary screen (AID 2061315);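 note: plate controls were DMSO vehicle for no effect and reference inhibitor for full effect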

Chain of Cellular tumor antigen p53 (Homo sapiens) (P04637 whole entry, looked up): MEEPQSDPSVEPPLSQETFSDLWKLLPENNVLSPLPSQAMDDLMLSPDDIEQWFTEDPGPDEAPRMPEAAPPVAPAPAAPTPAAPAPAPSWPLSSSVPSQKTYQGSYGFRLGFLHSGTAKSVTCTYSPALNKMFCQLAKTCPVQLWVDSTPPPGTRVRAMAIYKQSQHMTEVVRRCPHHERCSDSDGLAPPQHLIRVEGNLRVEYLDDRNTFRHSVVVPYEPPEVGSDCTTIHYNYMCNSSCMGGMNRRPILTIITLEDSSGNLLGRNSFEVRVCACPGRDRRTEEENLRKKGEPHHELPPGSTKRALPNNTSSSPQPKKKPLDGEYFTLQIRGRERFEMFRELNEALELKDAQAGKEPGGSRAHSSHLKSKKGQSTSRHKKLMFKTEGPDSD

CC(=O)/C=C/[C@H]1[C@](C)(O)[C@@H](O)[C@H](OC(C)=O)C2C(C)(C)CCC[C@@]21C (stereo not given in full)
inactive: activation [1] -2.68% | Potency [2] | Potency [3]

CC(=O)O[C@H]1CC(C)(C)CC2[C@]13CO[C@@]21CCC2[C@@]4(C)CC[C@H](O[C@@H]5OC[C@H](O[C@@H]6O[C@H](CO)[C@@H](O)[C@H](O)[C@H]6O[C@@H]6OC[C@@H](O)[C@H](O)[C@H]6O)[C@H](O)[C@H]5O[C@@H]5O[C@H](CO)[C@@H](O)[C@H](O)[C@H]5O)[C@@](C)(CO)C4CC[C@@]2(C)[C@]1(C)C[C@H]3O (stereo not given in full)
inactive: activation [1] -17.9% | Potency [2] | Potency [3]

CO[C@H]1O[C@@H]2O[C@]3(C)CC[C@H]4[C@H](C)CC[C@@H]([C@H]1C)[C@@]24OO3
inactive: activation [1] 10.3% | Potency [2] | Potency [3]

CC1=CC[C@@]2(C)CC[C@@](O)(C(C)C)[C@@H]2[C@@H](O)C1
inactive: activation [1] 11.5% | Potency [2] | Potency [3]

C[C@@H]1O[C@@H](O[C@H]2[C@H](O)[C@@H](O)[C@H](OC[C@H]3O[C@@H](OC(=O)[C@]45CCC(C)(C)C[C@H]4C4=CCC6[C@@]7(C)CC[C@H](O[C@@H]8OC[C@H](O)[C@H](O[C@@H]9O[C@H](CO)[C@@H](O)[C@H](O)[C@H]9O)[C@H]8O)[C@@](C)(CO)C7CC[C@@]6(C)[C@]4(C)CC5)[C@H](O)[C@@H](O)[C@@H]3O)O[C@@H]2CO)[C@H](O)[C@H](O)[C@H]1O (stereo not given in full)
inactive: activation [1] -10.7% | activity change, negative = inhibition [2] 1.57% [at 11.2 µM] | activity change, negative = inhibition [3] 14.6% [at 11.2 µM]
